Results reported in PubChem BioAssay (NCI).
About 83,000 compounds went through this panel and 20% of them were active in at least one assay; those are over-represented in the sample as a whole.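 Values shown are percent growth following 48 h exposure of cells in 96-well plates to a single concentration of compound; below 10 was considered active.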 Calls of active or inactive are those of the source.

Columns and labels:
Assay in all cases: NCI-60 one-dose screen, 48 h (100 = growth as untreated, 0 = no growth, -100 = all killed)
Settings in all cases: 10 µM unless noted
SR leukemia = test system: SR leukemia
RPMI-8226 leukemia = test system: RPMI-8226 leukemia
OVCAR-8 ovarian = test system: OVCAR-8 ovarian
OVCAR-5 ovarian = test system: OVCAR-5 ovarian
OVCAR-4 ovarian = test system: OVCAR-4 ovarian
SK-OV-3 ovarian = test system: SK-OV-3 ovarian
IGROV1 ovarian = test system: IGROV1 ovarian
OVCAR-3 ovarian = test system: OVCAR-3 ovarian
HS 578T breast = test system: HS 578T breast
NCI/ADR-RES ovarian = test system: NCI/ADR-RES ovarian
T-47D breast = test system: T-47D breast
BT-549 breast = test system: BT-549 breast
MDA-MB-435 melanoma = test system: MDA-MB-435 melanoma
SW-620 colon = test system: SW-620 colon
MCF7 breast = test system: MCF7 breast
HCT-116 colon = test system: HCT-116 colon
HCC-2998 colon = test system: HCC-2998 colon
KM12 colon = test system: KM12 colon

Measured: growth

C#CC(=O)Nc1cccc(Nc2nc3c(c(NCc4ccccc4)n2)CCCC3)c1
active: SR leukemia -27% | RPMI-8226 leukemia -23.7% | OVCAR-8 ovarian -89.6% | OVCAR-5 ovarian -45% | OVCAR-4 ovarian -95.3% | SK-OV-3 ovarian -98.5% | IGROV1 ovarian -42.6% | OVCAR-3 ovarian -82.9% | HS 578T breast -5.41% | NCI/ADR-RES ovarian 5.07% | T-47D breast -38.7% | BT-549 breast -70% | MDA-MB-435 melanoma -70.6% | SW-620 colon -46.7% | MCF7 breast -39.7% | HCT-116 colon -78.8% | HCC-2998 colon -89.3% | KM12 colon -53.4%

Fc1ccc(C2CC(c3cccc(Nc4ccncc4)c3)=NN2c2cc(Cl)cc(Cl)c2)cc1 (centres undefined)
active: SR leukemia 2.89% | OVCAR-8 ovarian -18.3% | MDA-MB-435 melanoma -22.5% | SW-620 colon -85.2% | MCF7 breast -25.6% | KM12 colon -35.7%
inactive: RPMI-8226 leukemia 20.9% | OVCAR-5 ovarian 87.5% | OVCAR-4 ovarian 15.8% | SK-OV-3 ovarian 83.3% | IGROV1 ovarian 25.1% | OVCAR-3 ovarian 62.1% | HS 578T breast 57.8% | NCI/ADR-RES ovarian 64.3% | T-47D breast 74.6% | BT-549 breast 104% | HCT-116 colon 98.8% | HCC-2998 colon 19.1%

O=C1NC(=S)NC(=O)C1=Cc1cccc(C=C2C(=O)NC(=S)NC2=O)c1
active: HCT-116 colon -76%
inactive: SR leukemia 96.9% | RPMI-8226 leukemia 101% | OVCAR-8 ovarian 104% | OVCAR-5 ovarian 110% | OVCAR-4 ovarian 105% | SK-OV-3 ovarian 110% | IGROV1 ovarian 107% | OVCAR-3 ovarian 108% | HS 578T breast 103% | NCI/ADR-RES ovarian 102% | T-47D breast 97.7% | BT-549 breast 87.5% | MDA-MB-435 melanoma 108% | SW-620 colon 106% | MCF7 breast 96.8% | HCC-2998 colon 107% | KM12 colon 107%

COc1cccc(CCC(=O)c2cc3c(N)c(C(=O)Nc4cccc(Cl)c4C)sc3nc2C)c1
inactive: OVCAR-8 ovarian 24.1% | OVCAR-5 ovarian 28.3% | OVCAR-4 ovarian 36.9% | SK-OV-3 ovarian 32.4% | IGROV1 ovarian 24.4% | NCI/ADR-RES ovarian 10.7% | T-47D breast 28.2% | BT-549 breast 50.6% | SW-620 colon 34% | MCF7 breast 11.3% | HCT-116 colon 13% | KM12 colon 19.6%
active: SR leukemia 9.08% | RPMI-8226 leukemia 7.83% | OVCAR-3 ovarian -8.82% | HS 578T breast 2.96% | MDA-MB-435 melanoma -54.8% | HCC-2998 colon 6.58%

COc1cc(/C=C/C(=O)c2ccc(Nc3ncnc4ccccc34)cc2)cc(OC)c1
active: SR leukemia 0.253% | RPMI-8226 leukemia 2.26% | MDA-MB-435 melanoma -39.2% | SW-620 colon -66.1% | MCF7 breast 0.628% | HCT-116 colon -87.3% | HCC-2998 colon -37.6% | KM12 colon -49.8%
inactive: OVCAR-8 ovarian 57.5% | OVCAR-5 ovarian 101% | OVCAR-4 ovarian 79.8% | SK-OV-3 ovarian 128% | IGROV1 ovarian 60.2% | OVCAR-3 ovarian 36.4% | HS 578T breast 82.4% | NCI/ADR-RES ovarian 73.6% | T-47D breast 117% | BT-549 breast 26.9%

CC(=O)c1cccc(NS(=O)(=O)c2cccc(C(=O)Nc3ccc(Br)cc3)c2)c1
inactive: SR leukemia 60.6% [25 µM] | RPMI-8226 leukemia 30.4% [25 µM] | OVCAR-8 ovarian 57.1% [25 µM] | OVCAR-5 ovarian 77.9% [25 µM] | OVCAR-4 ovarian 47.6% [25 µM] | SK-OV-3 ovarian 58.1% [25 µM] | IGROV1 ovarian 62.4% [25 µM] | OVCAR-3 ovarian 66.1% [25 µM] | HS 578T breast 80.6% [25 µM] | NCI/ADR-RES ovarian 34.7% [25 µM] | T-47D breast 26.7% [25 µM] | BT-549 breast 46.9% [25 µM] | MDA-MB-435 melanoma 37.6% [25 µM] | SW-620 colon 67.4% [25 µM] | MCF7 breast 49% [25 µM] | HCT-116 colon 39.9% [25 µM] | HCC-2998 colon 79.7% [25 µM] | KM12 colon 56% [25 µM]

O=C(NCCc1ccccn1)OCc1nc2nc(Cl)nc(N3CCOCC3)c2[nH]1
active: SR leukemia -23.3% | RPMI-8226 leukemia -23.8% | OVCAR-8 ovarian -0.399% | OVCAR-3 ovarian -79.5% | BT-549 breast 8.16% | SW-620 colon -37.2% | HCT-116 colon -71.8%
inactive: OVCAR-5 ovarian 69.9% | OVCAR-4 ovarian 28.6% | SK-OV-3 ovarian 30.1% | IGROV1 ovarian 23.9% | HS 578T breast 16.5% | NCI/ADR-RES ovarian 16.6% | T-47D breast 33.5% | MDA-MB-435 melanoma 11.9% | MCF7 breast 15.6% | HCC-2998 colon 77.6% | KM12 colon 12.2%

CC(=O)c1cc2c(N)c(C(=O)Nc3cncc4ccccc34)sc2nc1C
inactive: SR leukemia 77.5% | RPMI-8226 leukemia 94.9% | OVCAR-8 ovarian 104% | OVCAR-5 ovarian 104% | OVCAR-4 ovarian 113% | SK-OV-3 ovarian 93.6% | IGROV1 ovarian 104% | OVCAR-3 ovarian 110% | HS 578T breast 95.3% | NCI/ADR-RES ovarian 104% | T-47D breast 93.8% | BT-549 breast 105% | MDA-MB-435 melanoma 43.6% | SW-620 colon 103% | MCF7 breast 91.6% | HCT-116 colon 101% | HCC-2998 colon 106% | KM12 colon 94.3%
